# VACV Venus inh = vaccinia inhibition (Venus reporter); Vaccinia virus Venus reporter expression, fluorescence; 330,000 tested, 0.46% active; Potency, µM (series often up to 36.5 µM), for the others: top-dose activity change, negative = inhibition, actives largely listed as inhibitors; calls by dose curve; tested in A549 cells; further: potency means the concentration at half of the fitted maximal effect; nearly all actives have a fitted effect of over 30% in size
# Marburg entry inh = Marburg virus entry inhibition | Marburg virus pseudotyped entry inhibition, cell reporter | Potency, µM (doses to about 37.8 µM), for inactives: top-dose activity change, negative = inhibition, hits mostly inhibitors | 300,000 tested, 1.8% active | AID 540276; calls by dose curve; tested in HEK293 cells; further: potency means the concentration at half of the fitted maximal effect
# LASV entry inh = inhibitors of Lassa virus binding or cell entry | AID 540256 | Potency, µM (doses to about 37.9 µM), without a hit: at the highest dose activity change, negative = inhibition, actives largely listed as inhibitors | 300,000 tested, 1.2% active | Lassa virus pseudotype entry inhibition, cell reporter; calls by dose curve; tested in HEK293 cells; further: potency means the concentration at half of the fitted maximal effect; nearly all actives have a fitted effect of over 50% in size
# VACV mCherry inh = inhibitors of vaccinia virus infection (mCherry reporter signal); Vaccinia virus mCherry reporter infection, fluorescence; Potency, µM (titrated, usually from 36.5 µM), for inactives: top-dose activity change, negative = inhibition, most hits filed as inhibitors; 310,000 tested, 0.63% active; calls by dose curve; tested in A549 cells; further: potency means the concentration at half of the fitted maximal effect; nearly all actives have a fitted effect of over 35% in size
# HCV inhibitor = inhibitors of hepatitis C virus infection; Huh7.5.1 HCVcc-Cre infection, luciferase reporter, 44 h; Potency, µM (top dose mostly 41.8 µM), for the others: top-dose activity change, negative = inhibition, most hits filed as inhibitors; 340,000 tested, 3.4% active; active means well fitted inhibition curve with a large enough effect; inconclusive means small, poorly fitted or top-dose-only effect, or another doubt; inactive means no such curve, though single readings can be large or run the other way; further: potency means the concentration at half of the fitted maximal effect
#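 Infectious HCV cell culture screen: compound-treated cells (1,000/well, pre-plated 4 h) are infected with HCVcc-Cre at roughly 0.5 moi and grown 44 h. Infection is quantified by luciferase signal after 15 min substrate incubation at room temperature.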
# HCMV antiviral = human cytomegalovirus inhibition; HFF cells, HCMV-luciferase reporter, 72 h; stronger effect = lower value; activity change, negative = inhibition, % at 57.5 µM; 410,000 tested, 4.5% active; in the data active means activity change below about -60%; inconclusive means no clear call, values can overlap the other calls; inactive means above about -39%
#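 Cell-based, HFFs, 1000 cells/well, 16 h 37C; cpds in DMSO + HCMV-luc, MOI 1 PFU/cell; 72 h 37C; OneGlo luminescence after 5 min RT; norm. to buffer vs Salinomycin 10uM.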
# * = called active by the depositor; i = inactive; ? = inconclusive; nt = no result given; ! = a repeat was not active; [ ] = dose if it differs, or a comment. The list is not random: actives were taken first. Their share in the collection is about 7.8%. On the % scale 0 is the no-effect control and ±100 the full control effect.
SMILES,VACV Venus inh,Marburg entry inh,LASV entry inh,VACV mCherry inh,HCV inhibitor,HCMV antiviral
Cc1cccc(NC(=O)CCNS(=O)(=O)c2ccc3c(c2)CCN3C(=O)C2CC2)c1,-7.1%,nt,-29.0%[46.1 µM],-4.2%,nt,1.3
CCC(C)NC(=O)CN1C(=O)c2cccnc2Oc2ccc(C)cc21 (configuration not stated),-1.3%,nt,7.5%[46.1 µM],-13.6%,nt,18.4
CN(C)CCCNc1ncnc2scc(-c3ccccc3)c12,-12.4%,?,-9.0%,-13.5%,?,-9.6
COc1ccc2c(c1)c1c(c(=O)n(-c3ccc(F)c(Cl)c3)c(=O)n1CC(N)=O)n2C,0.1%,nt,0.9%[46.1 µM],3.0%,nt,-0.5
CSc1nc2sc3c(c2c(=O)n1C)CCC3,nt,nt,nt,nt,?,-12.9
CCN(CC)S(=O)(=O)c1ccc(C)c(NC(=S)N2CCN(Cc3ccc4c(c3)OCO4)CC2)c1,-15.0%,?,?,-25.8%,6.31µM*,-98.6*
CCOC(=O)C(C)C(C)=O (configuration not stated),?,nt,nt,0.316µM*,-3.3%,nt
Fc1ccccc1NC(=S)NNc1ncc(C(F)(F)F)cc1Cl,?,7.94µM*,?,?,?,-39.2
O=C(c1ccccc1)c1sc(N2CCOCC2)nc1-c1ccccc1,-8.0%,?,?,i,-19.5%,26.0
CC1CN(S(=O)(=O)c2cc(C(=O)NCCC3=CCCCC3)ccc2Cl)CC(C)O1 (configuration not stated),-15.8%,-25.6%[46.1 µM],?,-9.9%,?,-81.6*
CC(C)(CCl)C(=O)Nc1ccc(OC(F)(F)F)cc1,-14.5%,6.8%[46.1 µM],-9.6%[46.1 µM],i,-8.7%,-19.1
CCOc1ccccc1NC(=O)CSc1ncc2c(n1)-c1ccccc1N(CC)S2(=O)=O,0.7%,nt,-24.9%[46.1 µM],-4.4%,nt,-19.6
O=C1NC(c2ccccc2)=C(c2nc3ccccc3s2)C(c2ccccc2)N1 (configuration not stated),-22.6%,-21.3%,9.2µM*,-8.2%,?,48.7
COc1ccc(CCNC(=O)c2ccc(S(=O)(=O)N(C)c3ccccc3)cc2)cc1OC,-11.4%,-25.1%,?,i,?,14.7
CCOC(=O)CSc1nc2sc(C)c(C)c2c(=O)[nH]1,-15.7%,-4.3%[46.1 µM],5.0%,-17.2%,-12.9%,-13.8
CC(=O)Nc1ccc(NC(=O)Cn2c(CC(=O)N3CCCC3)nc3ccccc32)cc1,nt,15.7%,-9.6%,nt,6.9%,-87.6*
COc1ccc(-c2cc(C(=O)Oc3cccc(C)c3C)c3ccccc3n2)cc1,-8.8%,nt,-1.7%[46.1 µM],-14.9%,nt,-15.0
O=C(NCc1ccco1)c1ccc2c(c1)N(Cc1ccc(Cl)cc1)C(=O)c1ccccc1S2(=O)=O,-9.9%,?,-16.9%[46.1 µM],-9.9%,nt,13.5
CC(=O)OC[C@H]1O[C@@H](ON=C(C)CCN2CCCCc3nc(C)c(C)cc32)[C@H](OC(C)=O)[C@@H](OC(C)=O)[C@H]1OC(C)=O,nt,1.0%[14.2 µM],nt,nt,nt,nt
O=C(Nc1nc(-c2ccccc2Cl)cs1)c1cccnc1,nt,-15.1%,4.4%,nt,31.6µM*,-12.0
COCCSc1ccccc1C(=O)Nc1cc([N+](=O)[O-])ccc1OC,-11.5%,nt,nt,-5.9%,7.94µM*,-11.7
COc1cc(/C=N/NC(=O)c2cc(-c3cccc(OC(C)C)c3)nc3ccccc23)ccc1O,11.6%,3.55µM*,3.55µM*,?,?,-60.6*
Cc1csc(NC(=O)CSc2ncc(-c3ccccc3)[nH]2)n1,-2.5%,-3.0%,3.4%,i,13.9%,-98.4*
COc1cc(S(=O)(=O)NCCCN2CCOCC2)ccc1Cl,-4.3%,7.2%,1.8%,i,4.9%,-38.1
CCC(CO)Nc1nc(CN2CCCCC2)nc2scc(-c3ccccc3)c12 (configuration not stated),-23.8%,?,-25.9%[46.1 µM],i,?,-68.9*
SMILES,VACV Venus inh,Marburg entry inh,LASV entry inh,VACV mCherry inh,HCV inhibitor,HCMV antiviral
CCC(=O)N1CCc2cc(CNC(=O)c3cccc(N(C)C)c3)ccc21,-11.4%,nt,-1.9%[46.1 µM],-11.8%,nt,-23.8
COc1cccc2c1[C@H](C=Cc1ccccc1)[C@@H]([C@H](O)COC(C)=O)OC2,nt,16.1%[14.2 µM],nt,nt,nt,nt
Cc1cc(Cl)c2oc(C(=O)N3CCN(c4ccncc4)CC3)c(C)c2c1,?,3.55µM*,?,-11.1%,1.26µM*,-40.0
Cc1ccc(CC(=O)Nc2ccc(Cl)cn2)cc1,nt,nt,nt,nt,-9.6%,-39.8
CCOc1ccc(-n2c(SCC(=O)Nc3ccc(CC)cc3)nc3c(oc4ccccc43)c2=O)cc1,-14.6%,-5.1%[46.1 µM],1.5%[46.1 µM],-11.9%,nt,18.0
c1coc(-c2ccccc2CN2CCOc3ccc(CN4CCOCC4)cc3C2)c1,-5.0%,nt,nt,-8.3%,nt,nt
CC(C)c1nc(N2CCN(C(=O)c3ccco3)CC2)c2c3c(sc2n1)CCCC3,-29.6%,18.3µM*,?,-13.5%,22.4µM*,-9.1
Oc1ccc2c3c1OC1c4oc5ccccc5c4C[C@@]4(O)[C@@H](C2)N(CC2CC2)CC[C@]314 (some centres not stated),-11.8%,nt,nt,i,-5.4%,-61.4*
CC(=O)Nc1nc(-c2ccccc2)nc(-c2ccccc2OC(C)=O)n1,?,-26.0%,?,?,2.82µM*,-28.7
CCN(CC)S(=O)(=O)c1ccc(N2CCN(CCO)CC2)nc1,-9.9%,18.0%,?,-10.1%,0.2%,1.1
Cc1nc(SCC(=O)N(C)Cc2ccco2)c2c(C)c(C)sc2n1,nt,7.3µM*,?,nt,?,?
Cn1c(SCC(N)=O)nc2c([nH]c3ccccc32)c1=O,-17.1%,nt,4.0%[46.1 µM],-11.2%,nt,32.3
O=C(c1cccs1)N1CCC(c2nc3c(nnn3Cc3ccccc3Cl)c(=O)[nH]2)CC1,-5.9%,-7.0%[46.1 µM],7.94µM*,-10.9%,0.7%,69.6
CC(CNC(=O)CCCn1c(=O)c2cccn2c2ccc(F)cc21)c1ccccc1 (configuration not stated),-11.0%,nt,-16.2%[46.1 µM],-12.0%,nt,-13.9
c1ccc(-c2cn3ccccc3n2)cc1,-5.1%,11.2µM*,-15.9%[46.1 µM],-7.5%,1.7%,93.7
Cc1cccc(N(C(=O)C(F)(F)F)C(C(=O)NC2CCCCC2)c2cccs2)c1 (configuration not stated),-1.4%,?,-1.1%,-8.2%,6.9%,-19.3
CN1CCN(c2nc(-c3ccc(Br)cc3)nnc2-c2ccccc2)CC1,-27.5%,-8.0%,12.5%,?,?,34.9

# High-throughput results from PubChem.
